Assay results as given in the supplement of paper PMC11732987, “Enantioselective OTUD7B fragment discovery through chemoproteomics screening and high-throughput optimisation” (Communications Chemistry, 2025).

Key:
Experiment in all cases: log2 ratio of Biotin-Ahx-Ub-VS probe labelling (fragment/DMSO); higher = less target engagement (more negative = stronger competition), active = hit call of the paper (q ≤ 0.05, log2 ratio ≤ -1)
Conditions in all cases: compound concentration: 200 uM; treatment time: 3 h
USP19 = molecular target: T1, USP19 (UniProt O94966)
T1 sequence (whole entry): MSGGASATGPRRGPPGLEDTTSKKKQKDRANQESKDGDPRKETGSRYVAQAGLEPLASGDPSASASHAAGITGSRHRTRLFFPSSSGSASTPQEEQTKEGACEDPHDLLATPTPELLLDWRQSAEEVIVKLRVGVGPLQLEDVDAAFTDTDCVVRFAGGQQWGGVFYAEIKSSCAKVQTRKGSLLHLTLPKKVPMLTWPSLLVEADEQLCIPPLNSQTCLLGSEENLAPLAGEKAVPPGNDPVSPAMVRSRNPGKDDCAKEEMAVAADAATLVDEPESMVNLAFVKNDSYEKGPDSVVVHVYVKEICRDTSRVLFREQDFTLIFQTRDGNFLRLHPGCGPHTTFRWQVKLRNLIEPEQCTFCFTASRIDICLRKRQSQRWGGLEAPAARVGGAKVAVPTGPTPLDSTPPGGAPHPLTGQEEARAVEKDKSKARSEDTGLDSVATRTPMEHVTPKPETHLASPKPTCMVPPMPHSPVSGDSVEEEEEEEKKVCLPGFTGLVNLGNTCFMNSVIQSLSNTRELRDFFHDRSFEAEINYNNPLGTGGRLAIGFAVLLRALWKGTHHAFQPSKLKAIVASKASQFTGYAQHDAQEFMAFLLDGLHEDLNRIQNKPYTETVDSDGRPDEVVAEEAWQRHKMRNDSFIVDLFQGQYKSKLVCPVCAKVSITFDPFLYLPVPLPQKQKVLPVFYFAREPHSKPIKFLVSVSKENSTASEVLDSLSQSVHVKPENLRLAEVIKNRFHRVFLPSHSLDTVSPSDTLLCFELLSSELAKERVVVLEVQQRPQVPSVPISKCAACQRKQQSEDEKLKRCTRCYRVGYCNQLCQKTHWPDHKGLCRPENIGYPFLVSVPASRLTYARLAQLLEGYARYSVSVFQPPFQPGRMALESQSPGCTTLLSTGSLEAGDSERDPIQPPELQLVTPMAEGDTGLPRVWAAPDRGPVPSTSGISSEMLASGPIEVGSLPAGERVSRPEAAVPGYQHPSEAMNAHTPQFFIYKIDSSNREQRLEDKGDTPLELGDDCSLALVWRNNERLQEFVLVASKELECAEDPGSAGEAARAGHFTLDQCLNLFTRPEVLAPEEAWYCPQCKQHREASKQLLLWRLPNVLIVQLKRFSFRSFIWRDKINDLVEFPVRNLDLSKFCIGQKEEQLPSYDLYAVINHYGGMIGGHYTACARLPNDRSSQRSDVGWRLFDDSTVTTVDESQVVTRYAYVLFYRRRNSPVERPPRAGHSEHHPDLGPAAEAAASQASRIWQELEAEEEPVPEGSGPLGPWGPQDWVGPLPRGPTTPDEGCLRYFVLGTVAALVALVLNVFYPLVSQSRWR
Outline: (§1)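 HEK293T lysate (495 µg per sample, in Tris/CHAPS/IGEPAL buffer with protease inhibitors) was exposed in triplicate for 3 h to fragment at 200 µM or to vehicle, then to Biotin-Ahx-Ub-VS at 0.5 µM final for 1 h. Labelled DUBs were enriched on NeutrAvidin, digested with LysC and trypsin, and analysed by diaPASEF LC-MS/MS. Spectronaut label-free quantities were normalised to the global median, and values are average log2 ratios of fragment over vehicle from an unpaired t-test. Only proteins with ≥2 unique peptides were used.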

USP22 = molecular target: T2, USP22 (UniProt Q9UPT9)
T2 sequence (whole entry): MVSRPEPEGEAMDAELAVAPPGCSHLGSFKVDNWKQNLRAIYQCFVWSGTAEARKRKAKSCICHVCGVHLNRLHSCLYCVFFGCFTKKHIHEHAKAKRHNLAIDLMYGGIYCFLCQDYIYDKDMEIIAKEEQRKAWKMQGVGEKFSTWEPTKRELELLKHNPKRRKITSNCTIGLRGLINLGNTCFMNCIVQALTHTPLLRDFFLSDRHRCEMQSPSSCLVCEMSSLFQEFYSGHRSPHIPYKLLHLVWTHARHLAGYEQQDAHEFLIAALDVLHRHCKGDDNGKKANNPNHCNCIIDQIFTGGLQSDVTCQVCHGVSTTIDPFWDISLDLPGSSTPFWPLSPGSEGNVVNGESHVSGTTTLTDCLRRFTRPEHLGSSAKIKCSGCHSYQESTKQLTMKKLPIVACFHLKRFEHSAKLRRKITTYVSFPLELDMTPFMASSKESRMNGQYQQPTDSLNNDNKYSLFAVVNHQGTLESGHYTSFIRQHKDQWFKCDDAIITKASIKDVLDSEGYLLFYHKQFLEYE
Outline: as §1

USP24 = USP24 (UniProt Q9UPU5)
USP24, sequence (Q9UPU5 whole entry): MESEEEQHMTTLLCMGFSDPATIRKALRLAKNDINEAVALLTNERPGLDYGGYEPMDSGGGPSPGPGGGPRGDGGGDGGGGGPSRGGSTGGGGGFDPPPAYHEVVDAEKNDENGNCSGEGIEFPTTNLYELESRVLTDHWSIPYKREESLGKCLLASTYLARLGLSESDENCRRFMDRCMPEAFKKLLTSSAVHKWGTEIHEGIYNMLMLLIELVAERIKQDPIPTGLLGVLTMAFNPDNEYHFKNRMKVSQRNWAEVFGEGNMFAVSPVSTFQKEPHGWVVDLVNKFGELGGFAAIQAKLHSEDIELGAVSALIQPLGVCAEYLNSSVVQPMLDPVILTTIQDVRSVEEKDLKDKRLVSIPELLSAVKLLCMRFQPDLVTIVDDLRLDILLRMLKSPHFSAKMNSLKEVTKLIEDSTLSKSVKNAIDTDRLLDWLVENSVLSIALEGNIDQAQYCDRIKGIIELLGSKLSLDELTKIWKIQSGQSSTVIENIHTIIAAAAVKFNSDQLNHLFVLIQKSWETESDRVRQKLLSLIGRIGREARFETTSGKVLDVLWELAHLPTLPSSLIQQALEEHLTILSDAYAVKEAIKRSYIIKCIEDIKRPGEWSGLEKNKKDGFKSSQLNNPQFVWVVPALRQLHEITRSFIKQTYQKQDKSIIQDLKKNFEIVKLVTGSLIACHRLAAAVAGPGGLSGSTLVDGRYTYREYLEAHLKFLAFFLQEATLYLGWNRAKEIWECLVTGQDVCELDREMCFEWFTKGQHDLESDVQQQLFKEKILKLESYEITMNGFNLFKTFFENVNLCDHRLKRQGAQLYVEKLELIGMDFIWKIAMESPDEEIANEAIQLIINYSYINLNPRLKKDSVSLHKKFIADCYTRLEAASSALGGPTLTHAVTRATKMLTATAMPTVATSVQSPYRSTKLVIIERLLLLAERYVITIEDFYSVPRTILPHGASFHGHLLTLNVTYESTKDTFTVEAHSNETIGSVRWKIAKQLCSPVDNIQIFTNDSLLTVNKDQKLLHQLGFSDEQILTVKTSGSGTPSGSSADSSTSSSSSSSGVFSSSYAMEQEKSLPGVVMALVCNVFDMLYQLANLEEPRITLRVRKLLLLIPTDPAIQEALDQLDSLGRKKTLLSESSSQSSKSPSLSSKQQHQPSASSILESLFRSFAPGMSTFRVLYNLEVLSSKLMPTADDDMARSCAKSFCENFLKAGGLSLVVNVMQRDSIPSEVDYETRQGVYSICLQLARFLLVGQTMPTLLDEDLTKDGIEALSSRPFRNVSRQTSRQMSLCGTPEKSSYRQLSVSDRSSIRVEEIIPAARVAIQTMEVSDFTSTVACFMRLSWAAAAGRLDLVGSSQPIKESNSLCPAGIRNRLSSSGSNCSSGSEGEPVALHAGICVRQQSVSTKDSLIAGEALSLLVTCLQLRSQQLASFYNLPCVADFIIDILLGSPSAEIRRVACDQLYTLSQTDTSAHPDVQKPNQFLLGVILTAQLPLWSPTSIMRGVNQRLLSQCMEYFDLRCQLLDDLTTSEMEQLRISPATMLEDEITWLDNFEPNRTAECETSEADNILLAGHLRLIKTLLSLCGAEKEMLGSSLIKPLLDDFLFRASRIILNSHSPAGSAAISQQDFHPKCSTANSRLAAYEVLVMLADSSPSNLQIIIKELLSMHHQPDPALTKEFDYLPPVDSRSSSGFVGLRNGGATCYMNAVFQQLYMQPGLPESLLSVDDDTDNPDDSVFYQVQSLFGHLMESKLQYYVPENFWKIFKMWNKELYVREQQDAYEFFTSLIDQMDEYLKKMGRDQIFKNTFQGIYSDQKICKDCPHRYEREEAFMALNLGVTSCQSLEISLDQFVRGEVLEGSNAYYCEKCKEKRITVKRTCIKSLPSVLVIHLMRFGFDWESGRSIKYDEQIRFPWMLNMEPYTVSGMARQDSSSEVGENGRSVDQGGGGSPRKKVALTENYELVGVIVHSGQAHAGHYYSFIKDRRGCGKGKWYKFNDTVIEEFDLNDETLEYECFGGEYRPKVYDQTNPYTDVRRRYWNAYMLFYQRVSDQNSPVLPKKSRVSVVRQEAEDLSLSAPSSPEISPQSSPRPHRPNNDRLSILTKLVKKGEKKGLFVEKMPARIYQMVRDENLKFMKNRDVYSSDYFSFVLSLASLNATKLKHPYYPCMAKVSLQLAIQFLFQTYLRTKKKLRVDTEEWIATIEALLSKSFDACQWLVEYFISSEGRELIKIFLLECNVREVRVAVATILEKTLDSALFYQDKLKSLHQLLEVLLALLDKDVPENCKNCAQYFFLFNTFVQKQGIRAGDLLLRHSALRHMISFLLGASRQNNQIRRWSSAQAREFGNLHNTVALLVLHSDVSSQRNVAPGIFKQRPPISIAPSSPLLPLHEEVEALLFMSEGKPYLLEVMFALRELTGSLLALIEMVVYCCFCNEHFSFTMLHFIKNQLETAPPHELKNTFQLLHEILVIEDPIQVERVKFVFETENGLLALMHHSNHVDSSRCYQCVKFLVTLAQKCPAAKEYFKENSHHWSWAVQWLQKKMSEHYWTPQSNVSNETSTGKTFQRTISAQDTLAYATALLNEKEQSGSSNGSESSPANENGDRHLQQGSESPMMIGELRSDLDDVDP
Outline: as §1

USP25 = molecular target: T3, USP25 (UniProt Q9UHP3)
T3 sequence (whole entry): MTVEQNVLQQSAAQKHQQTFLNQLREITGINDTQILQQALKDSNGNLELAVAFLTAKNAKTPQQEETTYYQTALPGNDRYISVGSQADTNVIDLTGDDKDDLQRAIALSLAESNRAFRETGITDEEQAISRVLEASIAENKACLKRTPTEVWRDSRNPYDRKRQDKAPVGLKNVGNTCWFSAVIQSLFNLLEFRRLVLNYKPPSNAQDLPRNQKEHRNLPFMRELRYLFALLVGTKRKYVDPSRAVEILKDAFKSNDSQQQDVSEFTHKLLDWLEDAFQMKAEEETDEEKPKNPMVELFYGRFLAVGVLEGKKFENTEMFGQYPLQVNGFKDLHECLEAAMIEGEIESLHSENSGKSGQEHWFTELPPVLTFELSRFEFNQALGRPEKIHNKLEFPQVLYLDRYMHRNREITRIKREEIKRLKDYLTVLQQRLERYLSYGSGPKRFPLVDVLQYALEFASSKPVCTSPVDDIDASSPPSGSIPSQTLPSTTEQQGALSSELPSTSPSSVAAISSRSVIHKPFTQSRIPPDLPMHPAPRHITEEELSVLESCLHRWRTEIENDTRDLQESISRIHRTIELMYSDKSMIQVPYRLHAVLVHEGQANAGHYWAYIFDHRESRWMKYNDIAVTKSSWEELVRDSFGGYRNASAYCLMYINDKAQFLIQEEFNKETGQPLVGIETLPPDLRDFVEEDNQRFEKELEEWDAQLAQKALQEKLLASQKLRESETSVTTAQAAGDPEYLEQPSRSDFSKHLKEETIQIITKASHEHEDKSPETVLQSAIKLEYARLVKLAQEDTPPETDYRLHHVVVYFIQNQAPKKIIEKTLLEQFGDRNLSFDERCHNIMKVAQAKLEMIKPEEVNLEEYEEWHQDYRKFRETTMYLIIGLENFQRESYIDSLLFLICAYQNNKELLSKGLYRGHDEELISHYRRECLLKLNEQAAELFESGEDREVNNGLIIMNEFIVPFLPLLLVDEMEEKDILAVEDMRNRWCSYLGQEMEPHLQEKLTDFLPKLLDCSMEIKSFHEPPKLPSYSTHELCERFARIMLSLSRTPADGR
Outline: as §1

USP28 = molecular target: T4, USP28 (UniProt Q96RU2)
T4 sequence (whole entry): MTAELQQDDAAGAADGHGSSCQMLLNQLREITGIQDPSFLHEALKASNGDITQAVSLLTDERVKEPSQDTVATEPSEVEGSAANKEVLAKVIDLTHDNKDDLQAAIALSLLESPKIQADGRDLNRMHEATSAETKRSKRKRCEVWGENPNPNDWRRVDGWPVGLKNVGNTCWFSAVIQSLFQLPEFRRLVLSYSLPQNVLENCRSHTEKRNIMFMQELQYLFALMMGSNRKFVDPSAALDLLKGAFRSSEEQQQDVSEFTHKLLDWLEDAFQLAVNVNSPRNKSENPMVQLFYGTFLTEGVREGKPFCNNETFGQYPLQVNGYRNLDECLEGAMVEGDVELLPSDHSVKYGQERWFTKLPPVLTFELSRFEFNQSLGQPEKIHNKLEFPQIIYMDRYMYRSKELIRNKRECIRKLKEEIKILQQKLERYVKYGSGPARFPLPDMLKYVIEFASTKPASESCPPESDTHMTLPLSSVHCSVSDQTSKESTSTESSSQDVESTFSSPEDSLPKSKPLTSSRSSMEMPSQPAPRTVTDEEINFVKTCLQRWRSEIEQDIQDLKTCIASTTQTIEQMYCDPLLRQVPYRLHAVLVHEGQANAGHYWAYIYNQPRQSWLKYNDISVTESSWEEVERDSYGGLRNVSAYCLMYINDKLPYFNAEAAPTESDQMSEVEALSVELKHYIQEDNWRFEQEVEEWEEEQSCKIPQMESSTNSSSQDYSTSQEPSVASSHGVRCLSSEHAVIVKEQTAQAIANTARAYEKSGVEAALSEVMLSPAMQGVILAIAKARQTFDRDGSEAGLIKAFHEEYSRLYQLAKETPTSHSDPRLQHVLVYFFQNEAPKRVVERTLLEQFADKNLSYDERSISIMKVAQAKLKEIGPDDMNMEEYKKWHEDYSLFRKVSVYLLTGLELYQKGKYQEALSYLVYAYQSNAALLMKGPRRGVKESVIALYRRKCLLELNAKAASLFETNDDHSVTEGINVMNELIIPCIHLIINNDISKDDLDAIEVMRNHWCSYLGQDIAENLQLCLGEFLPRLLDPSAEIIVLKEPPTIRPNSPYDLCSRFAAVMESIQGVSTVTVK
Outline: as §1

Measured: log2 ratio of Biotin-Ahx-Ub-VS probe labelling

O=C(CCl)N1CCC(c2ccn[nH]2)C1 (stereo not given)
inactive: USP19 -0.276 | USP22 -0.234 | USP24 -0.326 | USP25 -0.433 | USP28 -0.425
